The values that follow come from PubChem BioAssay AID493242 (Broad Institute, 2011).

Results with a measured potency or affinity are listed apart. Active and inactive are the calls of the source. No rule for the calls is given here.

This assay addresses Replicative DNA helicase DnaB (Mycobacterium tuberculosis (strain ATCC 25618 / H37Rv)) (UniProt P9WMR3). Kind of assay: Replicative DNA helicase DnaB intein splicing, Mycobacterium tuberculosis, inhibitor dose response, secondary (AID 493242).

Replicative DNA helicase DnaB (Mycobacterium tuberculosis (strain ATCC 25618 / H37Rv)), sequence (P9WMR3 whole entry, looked up): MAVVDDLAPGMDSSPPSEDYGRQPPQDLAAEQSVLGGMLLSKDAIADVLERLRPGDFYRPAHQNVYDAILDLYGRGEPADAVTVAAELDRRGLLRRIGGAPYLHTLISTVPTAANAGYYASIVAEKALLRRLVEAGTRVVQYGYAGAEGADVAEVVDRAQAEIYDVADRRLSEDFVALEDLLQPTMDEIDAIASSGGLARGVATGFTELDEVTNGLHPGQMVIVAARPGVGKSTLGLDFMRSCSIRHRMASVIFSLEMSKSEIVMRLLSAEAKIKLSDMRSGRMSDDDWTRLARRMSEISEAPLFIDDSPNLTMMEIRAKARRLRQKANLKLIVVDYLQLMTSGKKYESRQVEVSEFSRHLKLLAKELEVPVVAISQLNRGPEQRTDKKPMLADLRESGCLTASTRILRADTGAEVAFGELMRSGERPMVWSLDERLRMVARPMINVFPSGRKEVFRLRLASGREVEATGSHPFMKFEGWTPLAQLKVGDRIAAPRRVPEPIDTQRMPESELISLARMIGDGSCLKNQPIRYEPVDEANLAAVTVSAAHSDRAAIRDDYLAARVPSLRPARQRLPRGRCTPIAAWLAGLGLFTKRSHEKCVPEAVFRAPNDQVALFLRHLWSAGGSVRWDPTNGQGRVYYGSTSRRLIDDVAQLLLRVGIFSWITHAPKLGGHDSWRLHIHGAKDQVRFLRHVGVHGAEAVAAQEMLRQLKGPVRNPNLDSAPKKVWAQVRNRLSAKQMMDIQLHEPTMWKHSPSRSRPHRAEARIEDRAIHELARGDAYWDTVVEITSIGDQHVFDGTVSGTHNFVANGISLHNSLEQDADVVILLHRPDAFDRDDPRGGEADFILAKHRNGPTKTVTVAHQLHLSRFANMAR

For the compound `Nc1cn(-c2ccccc2)nc1-c1ccc(F)cc1`, the compound was classed as inactive.
